The results in this text go back to PubChem BioAssay (EPA / NIEHS).

Calls of active or inactive are those of the source. Rule for the calls: active = hit-call score of the fitted dose curve at least 0.9, where 1 is the maximum; inactive = score below 0.9.

Read-out in one experiment: CFLAR gene, CFLAR (gene 8837)
As to the kind of experiment: LTEA_HepaRG_CFLAR: Life Technologies and Expression Analysis (LTEA) Assay for CFLAR gene using HepaRG (AID 2283455). To be noted: mRNA level, 48 h; actives raise or lower the signal. An outline of the steps: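 HepaRG, 48 h exposure, 8-pt conc-response (100 uM top, half-log), 0.5% DMSO vehicle, duplicates. CFLAR expression by qRT-PCR; ACTB/GAPDH/POLR2A normalization; gain or loss fit vs DMSO baseline.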
Regarding `Nc1nc(Cl)nc2c1ncn2[C@H]1C[C@H](O)[C@@H](CO)O1`, the compound was classed as inactive.

Take `CCCCCCCCCC[N+](C)(C)[O-]`: the compound was classed as inactive.

Turning to `Oc1ccc(O)cc1`, the compound was called inactive.

With `O=C(O)CN(CC(=O)O)CC(=O)O`, the compound was classed as inactive.

As to `O=C1c2c(O)cccc2Cc2cccc(O)c21`, the outcome was inactive.

In the case of `O=C1OC(c2ccc(O)cc2)(c2ccc(O)cc2)c2ccccc21`, the concentration at half-maximal activity (AC50) (in general, the concentration giving half of the maximal activity seen) was 76.4 µM (active).

With `CC(COCC(C)OC(=O)c1ccccc1)OC(=O)c1ccccc1` (stereo not given), the compound was called inactive.

Consider `C#CC(O)C(CC)CCCC` (stereo not given), for which the compound was classed as inactive.

Regarding `O=C(O)c1[nH]n(-c2ccc(S(=O)(=O)O)cc2)c(=O)c1N=Nc1ccc(S(=O)(=O)O)cc1`, the call was inactive.

Take `CS(=O)(=O)c1ccc([C@@H](C[C@H]2CCC(=O)C2)C(=O)Nc2cnccn2)cc1Cl`: the AC50 was 0.753 µM (active).

Take `CC1=C(C)S(=O)(=O)CCS1(=O)=O`: the result was inactive.

As to `CCN(CC)CCOc1ccc(C(=C(Cl)c2ccccc2)c2ccccc2)cc1`, the outcome was inactive.

As to `Oc1ccccc1O`, the call was inactive.

Consider `O=C1NC(=O)C(c2ccccc2)(c2ccccc2)N1`, for which the compound was classed as inactive.

For `CN(C)C(=O)NC1(c2ccccc2)CCN(CCC[C@]2(c3ccc(Cl)c(Cl)c3)CCCN(C(=O)c3ccccc3)C2)CC1`, the result was inactive.

Regarding `CC(=O)O`, the result was inactive.

`O=C(Oc1ccccc1)c1cccc(C(=O)Oc2ccccc2)c1`: the result was inactive.

For `O=C(O)CC(O)(CC(=O)O)C(=O)O`, the compound was classed as inactive.

In the case of `Cc1c(C)c2c(c(C)c1O)CCC(C)(COc1ccc(CC3SC(=O)NC3=O)cc1)O2` (stereo not given), the call was inactive.

On to `CC(=O)[C@@]1(O)CC[C@H]2[C@@H]3CCC4=CC(=O)CC[C@]4(C)[C@H]3CC[C@@]21C`, for which the outcome was inactive.

For `CCCCc1nc2cccnc2n1Cc1ccc(-c2ccccc2-c2nnn[nH]2)cc1`, the compound was called inactive.

For `CC(C)(O)c1ccc(CNC(=O)c2cccnc2Oc2ccc(F)cc2)cc1`, the call was inactive.

Regarding `Cc1cc(Cc2ccc(N)c(C)c2)ccc1N`, the outcome was inactive.

Regarding `COc1ccc(C(=O)Nc2nc3ccccc3c(NCc3ccccc3)c2C#N)cc1`, the outcome was inactive.

As for `S=c1[nH]c2ccccc2s1`, the outcome was inactive.

Consider `CC(=O)O[C@]1(C(C)=O)CC[C@H]2[C@@H]3C=C(Cl)C4=CC(=O)[C@@H]5C[C@@H]5[C@]4(C)[C@H]3CC[C@@]21C`, for which the AC50 was 50 µM (active).

Consider `OCC(O)CO`, for which the result was inactive.

`CCC(C)N(C)C(=O)c1cc2ccccc2c(-c2ccccc2Cl)n1` (stereo not given): the compound was called inactive.

Regarding `c1ccc2occc2c1`, the compound was classed as inactive.

Read-out in a further experiment: Forkhead box O1 (FOXO1), FOXO1 (gene 2308)
As to the kind of experiment: LTEA_HepaRG_FOXO1: Life Technologies and Expression Analysis (LTEA) Assay for Forkhead box O1 (FOXO1) using HepaRG (AID 2283456). To be noted: mRNA level, 48 h; actives raise or lower the signal. An outline of the steps:
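Readout is FOXO1 transcript level by multiplexed qRT-PCR against three housekeeping genes, curve-fitted in both directions relative to 0.5% DMSO vehicle. Human HepaRG cultures received chemicals for 48 h, up to 100 uM in half-log steps.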
As to `Nc1nc(Cl)nc2c1ncn2[C@H]1C[C@H](O)[C@@H](CO)O1`, the concentration at half-maximal activity (AC50) was 1.65 µM (active).

Regarding `CCCCCCCCCC[N+](C)(C)[O-]`, the result was inactive.

`Oc1ccc(O)cc1`: the outcome was inactive.

`O=C(O)CN(CC(=O)O)CC(=O)O`: the call was inactive.

Take `O=C1c2c(O)cccc2Cc2cccc(O)c21`: the outcome was inactive.

Regarding `O=C1OC(c2ccc(O)cc2)(c2ccc(O)cc2)c2ccccc21`, the AC50 was 50 µM (active).

Consider `CC(COCC(C)OC(=O)c1ccccc1)OC(=O)c1ccccc1` (stereo not given), for which the call was inactive.

As for `C#CC(O)C(CC)CCCC` (stereo not given), the compound was classed as inactive.

Consider `O=C(O)c1[nH]n(-c2ccc(S(=O)(=O)O)cc2)c(=O)c1N=Nc1ccc(S(=O)(=O)O)cc1`, for which the compound was called inactive.

For the compound `CS(=O)(=O)c1ccc([C@@H](C[C@H]2CCC(=O)C2)C(=O)Nc2cnccn2)cc1Cl`, the AC50 is 1.27 µM (active).

On to `CC1=C(C)S(=O)(=O)CCS1(=O)=O`, for which the compound was classed as inactive.

With `CCN(CC)CCOc1ccc(C(=C(Cl)c2ccccc2)c2ccccc2)cc1`, the result was inactive.

Turning to `Oc1ccccc1O`, the compound was classed as inactive.

Consider `O=C1NC(=O)C(c2ccccc2)(c2ccccc2)N1`, for which the compound was classed as inactive.

Take `CN(C)C(=O)NC1(c2ccccc2)CCN(CCC[C@]2(c3ccc(Cl)c(Cl)c3)CCCN(C(=O)c3ccccc3)C2)CC1`: the AC50 was 18.7 µM (active).

Turning to `CC(=O)O`, the result was inactive.

Take `O=C(Oc1ccccc1)c1cccc(C(=O)Oc2ccccc2)c1`: the compound was classed as inactive.

Turning to `O=C(O)CC(O)(CC(=O)O)C(=O)O`, the result was inactive.

As for `Cc1c(C)c2c(c(C)c1O)CCC(C)(COc1ccc(CC3SC(=O)NC3=O)cc1)O2` (stereo not given), the compound was called inactive.

In the case of `CC(=O)[C@@]1(O)CC[C@H]2[C@@H]3CCC4=CC(=O)CC[C@]4(C)[C@H]3CC[C@@]21C`, the outcome was inactive.

On to `CCCCc1nc2cccnc2n1Cc1ccc(-c2ccccc2-c2nnn[nH]2)cc1`, for which the compound was called inactive.

With `CC(C)(O)c1ccc(CNC(=O)c2cccnc2Oc2ccc(F)cc2)cc1`, the compound was classed as inactive.

With `Cc1cc(Cc2ccc(N)c(C)c2)ccc1N`, the result was inactive.

`COc1ccc(C(=O)Nc2nc3ccccc3c(NCc3ccccc3)c2C#N)cc1`: the compound was called inactive.

Take `S=c1[nH]c2ccccc2s1`: the call was inactive.

`CC(=O)O[C@]1(C(C)=O)CC[C@H]2[C@@H]3C=C(Cl)C4=CC(=O)[C@@H]5C[C@@H]5[C@]4(C)[C@H]3CC[C@@]21C`: the AC50 is 50 µM (active).

On to `OCC(O)CO`, for which the compound was called inactive.

With `CCC(C)N(C)C(=O)c1cc2ccccc2c(-c2ccccc2Cl)n1` (stereo not given), the compound was classed as inactive.

Take `c1ccc2occc2c1`: the result was inactive.

Read-out in the next experiment: not listed separately
As to the kind of experiment: CEETOX_H295R_TESTO: CeeTox H295R High-throughput Steroidogenesis Assay for Testosterone (TESTO) (AID 2283457). As to conditions: actives raise or lower the signal. An outline of the steps: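 H295R, passage ≤10, 48 h dosing; media extracted with MTBE → HPLC-MS/MS for testosterone; 7-pt standard curve sets LLOQ/ULOQ; bidirectional fit vs DMSO; MTT viability same wells.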
With `CCCCCCCCCC[N+](C)(C)[O-]`, the compound was called inactive.

Regarding `O=C1OC(c2ccc(O)cc2)(c2ccc(O)cc2)c2ccccc21`, the outcome was inactive.

As for `CC1=C(C)S(=O)(=O)CCS1(=O)=O`, the outcome was inactive.

Take `CCN(CC)CCOc1ccc(C(=C(Cl)c2ccccc2)c2ccccc2)cc1`: the outcome was inactive.

Turning to `O=C(Oc1ccccc1)c1cccc(C(=O)Oc2ccccc2)c1`, the compound was classed as inactive.

Consider `Cc1c(C)c2c(c(C)c1O)CCC(C)(COc1ccc(CC3SC(=O)NC3=O)cc1)O2` (stereo not given), for which the call was inactive.

Turning to `CCC(C)N(C)C(=O)c1cc2ccccc2c(-c2ccccc2Cl)n1` (stereo not given), the compound was called inactive.
